Rows were chosen to be rich in hits. Some 9.2% of all compounds tested hit in one or more screens of this group.
ELG1 genotox: qHTS screen for small molecules that induce genotoxicity in human embryonic kidney (HEK293T) cells expressing luciferase-tagged ELG1. HEK293T ELG1-luciferase reporter, luminescence, 16 h. Potency, µM (doses to about 46 µM), for inactives: at the highest dose activity change, positive = activation, most hits filed as activators. actives 1.3% (n = 330,000). AID 504466, 2011; note: % of control where 0% means no effect; nearly all actives have a fitted effect of over 60% in size
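DMSO vehicle served as control against compound-treated ELG1-luciferase HEK293T cells; exposure lasted 16 hr at 37 °C and 5% CO2, followed by ONE-Glo luminescence detection after 30 min.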
NPC1 prom act: qHTS Assay for NPC1 Promoter Activators; Huh7 NPC1 promoter luciferase reporter, 24 h; Potency, µM (doses to about 9.22 µM), without a hit: top-dose activation, most hits filed as activators; actives 2.4% (n = 320,000); note: % of control where 0% means no effect; nearly all actives have a fitted effect of over 60% in size
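Huh7 cells stably carrying NPC1 promoter–luciferase, plated in Opti-MEM with 10% FBS for 2 h, were exposed to compound in DMSO for 24 h at 37 °C; luciferase reagent was added for 10 min and luminescence read.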
FLuc modulator: qHTS profiling assay for firefly luciferase inhibitor/activator using purifed enzyme and Km concentrations of substrates (counterscreen for miR-21 project). actives 6.9% (n = 360,000). Luciferin 4-monooxygenase (Photinus pyralis), P08659. AID 588342, 2011. purified FLuc, Km substrates, luminescence inhibition. Potency, µM (highest dose often 57.5 µM), inactives show at the top dose activity change, negative = inhibition, usual class: inhibitors;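 note: plate controls were vehicle for no effect and reference inhibitor for full effect; nearly all actives have a fitted effect of over 55% in size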
Target sequence (P08659 whole entry, looked up): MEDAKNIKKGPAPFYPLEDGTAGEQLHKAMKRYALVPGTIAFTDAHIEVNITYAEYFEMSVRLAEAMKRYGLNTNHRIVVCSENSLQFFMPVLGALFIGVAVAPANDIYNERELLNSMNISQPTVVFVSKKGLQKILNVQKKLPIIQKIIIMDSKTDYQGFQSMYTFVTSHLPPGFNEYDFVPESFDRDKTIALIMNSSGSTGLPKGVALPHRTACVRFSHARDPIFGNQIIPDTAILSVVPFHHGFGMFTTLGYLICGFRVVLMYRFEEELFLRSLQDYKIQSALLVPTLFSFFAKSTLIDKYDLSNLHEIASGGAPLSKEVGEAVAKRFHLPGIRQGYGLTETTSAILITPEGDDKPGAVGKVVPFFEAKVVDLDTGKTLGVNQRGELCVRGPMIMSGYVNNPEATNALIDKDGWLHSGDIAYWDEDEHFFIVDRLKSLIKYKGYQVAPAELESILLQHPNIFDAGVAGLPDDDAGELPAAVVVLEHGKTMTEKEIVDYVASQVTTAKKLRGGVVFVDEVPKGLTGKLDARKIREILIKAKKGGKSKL
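Purified P. pyralis luciferase (10nM final) with 10uM D-luciferin and 10uM ATP (Km levels) in 50mM Tris acetate pH 7.5, 10mM Mg acetate, 0.01% Tween-20, 0.05% BSA; qHTS 6-point titration, ~60 µM downward; luminescence read.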
Rab9 promoter act: qHTS Assay for Rab9 Promoter Activators; Huh7 Rab9 promoter-luciferase reporter, luminescence, 24 h; Potency, µM (titrated, usually from 9.22 µM), for inactives: at the highest dose activation, negative = inhibition, hits mostly activators; actives 2.8% (n = 320,000); AID 485297, 2010; note: % of control where 0% means no effect; nearly all actives have a fitted effect of over 60% in size
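Huh7 reporter line, Rab9 promoter upstream of luciferase. Compound exposure 24 h at 37 °C in reduced-serum medium with 10% FBS. Read-out: luminescence.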
ELG1 DNA repair: qHTS screen for small molecules that inhibit ELG1-dependent DNA repair in human embryonic kidney (HEK293T) cells expressing luciferase-tagged ELG1; HEK293T ELG1-luciferase reporter, luminescence, 16 h; DNA damage induced by 5-fluorouridine; Potency, µM (series often up to 46.1 µM), inactives show at the highest dose activity change, negative = inhibition, actives largely listed as inhibitors; actives 2.3% (n = 330,000); AID 504467, 2011; note: % is set by controls: 0 for no effect and ±100 for the full control effect; nearly all actives have a fitted effect of over 55% in size
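DMSO vehicle served as the neutral condition. Each well held 2,000 cells given 5-fluorouridine plus compound; after 16 hr at 37 °C/5% CO2, ONE-Glo was added and luciferase measured 30 min later.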
SMN2 splice enh: qHTS Assay for Enhancers of SMN2 Splice Variant Expression; HEK293 SMN2-luciferase splicing reporter, luminescence, 30-36 h; Potency, µM (doses to about 46.1 µM), inactives show at the top dose activity change, positive = activation, usual class: activators; AID 1458, 2008; actives 2.8% (n = 210,000); note: % of control where 0% means no effect; nearly all actives have a fitted effect of over 55% in size
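HEK293 cells carry an SMN2 […]–luciferase reporter in which exon 7 inclusion puts luciferase in frame. Cells were plated 10-12 h before compound addition, then incubated 30-36 h at 37C. ONE-Glo luminescence was read; sodium butyrate at 4.5 mM final served as control.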
* hit, by the source's call; ? = inconclusive; / = no result shown; [ ] = another dose, or the depositor's remark. Calls come from the whole dose curve; as a rule, active = well fitted curve in the direction sought with a large enough effect; inconclusive = small, poorly fitted or top-dose-only effect, or another doubt; inactive = no such curve, though single readings can be large; an effect the other way counts as inactive or inconclusive. Potency is the fitted concentration of half-maximal effect.

SMILES | ELG1 genotox | NPC1 prom act | FLuc modulator | Rab9 promoter act | ELG1 DNA repair | SMN2 splice enh
Cc1ccc(SCCNC(=O)c2ccc(C)c(S(=O)(=O)Nc3ccccc3C)c2)cc1 | -15.1% | -3.6% | 1.6% | -8.3% | 2.91µM* | -18.2%
CCC(=O)N1CCN(c2nc3c(C)cccc3s2)CC1 | / | / | -2.3% | / | / | /
Cc1ccnc(NC(=S)NC(=O)c2cccs2)c1 | 2.06µM* | 1.58µM* | 4.26µM* | 0.794µM* | ? | 6.31µM*
Cc1ccc(C=C2C(=O)c3ccccc3C2=O)s1 | ? | 1.2% | 0.849µM* | 9.5% | 0.0% | 16.0%
Cc1cnc(NC(=O)c2ccc(-c3ccc([N+](=O)[O-])cc3)o2)s1 | -0.4% | -3.9% | -4.0% | -4.0% | 7.8% | /
O=C(N/N=C/c1c(Cl)[nH]c2ccccc12)c1ccc2c(c1)OCCO2 | ? | ? | 1.51µM* | ? | ? | /
CCC(C)Nc1nc(-c2ccc3c(c2)NC(=O)CO3)cs1 (stereo not given) | 11.3% | 21.0% | 16.9µM* | ? | ? | 1.5%
CCOc1ccc(/C=C2\SC(=S)N(CC(=O)Nc3ccccn3)C2=O)cc1 | 10.4% | 14.1% | 21.3µM* | 26.4% | ? | /
CC(=O)Nc1ccc(/C(C)=N/NS(=O)(=O)c2ccc(C)cc2)cc1 | 0.7% | -1.6% | 2.9% | 0.1% | 1.8% | -18.2%
O=C(c1cc(-c2ccc(Br)cc2)on1)N1CCCCCC1 | 16.4µM* | 0.708µM* | 1.35µM* | 0.631µM* | ? | /
Cc1cccc(-c2nc3ccccc3c(=O)[nH]2)c1 | ? | 2.82µM* | 10.7µM* | 3.16µM* | ? | /
CCc1ccccc1NC(=O)CN1C(=O)CCSc2ccc(S(=O)(=O)N3CCCC3)cc21 | / | / | -5.4% | / | / | /
COc1ccc(S(=O)(=O)N(C)c2ccc(C(=O)Nc3cccnc3)cc2)cc1OC | -15.0% | 2.2% | -2.8% | -1.2% | 20.6µM* | /
Cc1ccc(-c2nnc(Nc3ccc(C(=O)N(C)C)cc3)c3ccccc23)cc1S(=O)(=O)NCC1CCCO1 (stereo not given) | -5.1% | 2.0% | 10.7µM* | 14.7% | 20.6µM* | 5.5%
COc1ccc(-c2nnc(C3CCN(C(=O)c4ccccc4F)CC3)o2)cc1 | / | / | ? | / | / | -0.3%
c1cncc(-c2nnc3sc(-c4ccco4)nn23)c1 | -3.3% | -6.3% | 2.4% | 0.9% | 4.7% | -19.2%
COC(=O)[C@]1(C)N[C@H](CN(C)S(=O)(=O)c2ccc(-c3ccccc3)cc2)[C@@H]2C(=O)N(C)C(=O)[C@@H]21 | 2.0% | / | / | / | -3.1% | /
c1ccc(OCCCc2nc(-c3ccccn3)no2)cc1 | 18.4µM* | ? | ? | 3.7%[1.84 µM] | ? | ?
CCC/C(C)=C/c1ccc(CC)cn1 | 0.3% | 1.0% | 9.53µM* | 0.2% | ? | /
Cc1noc(C)c1COC(=O)c1ccc2ccccc2n1 | 2.2% | -3.3% | -9.4% | 5.0% | 1.3% | -3.5%
O=C(CCC(=O)N1CC2CCCN2c2ccccc21)NCc1ccccc1 (stereo not given) | / | / | -8.3% | / | / | /
Cc1ccc(OCc2cc(C(=O)N(CCO)Cc3cccs3)no2)cc1C | ? | 3.98µM* | 26.9µM* | 3.55µM* | ? | /
Cc1cccc(NC(=S)NC(=O)/C=C/c2ccccc2)n1 | 5.2% | ? | -1.8% | 2.51µM* | ? | 12.4%
Cc1ccc(NC(=O)CC(c2ccc(F)cc2)N2Cc3ccccc3C2=O)cc1C (stereo not given) | / | / | -7.9% | / | / | /
COc1ccc(-n2sc3ccc(F)cc3c2=O)cc1 | 5.3% | ? | ? | 3.55µM* | ? | /
SMILES | ELG1 genotox | NPC1 prom act | FLuc modulator | Rab9 promoter act | ELG1 DNA repair | SMN2 splice enh
CCC1CCCCN1C(=O)COC(=O)c1cccs1 (stereo not given) | 3.0% | / | / | / | 29.4% | /
COc1ccc(S(=O)(=O)Nc2cc(-c3cn4ccccc4n3)ccc2C)cc1 | / | / | ? | / | / | 8.3%
Fc1ccc(/C=N/NC(=S)Nc2cccnc2)cc1F | -2.3% | 6.6% | -2.6% | 1.5% | ? | -11.0%
COc1ccccc1C(=O)Nc1onc2c1CCCC2 | / | / | 2.69µM* | / | / | 3.55µM*
CC(C)CCNC(=O)C1CC(c2cccc([N+](=O)[O-])c2)=NO1 (stereo not given) | 2.9% | 3.3% | -0.5% | 9.1% | 8.8% | -17.2%
COc1ccc2c(c1)cc1c(=O)n(CC(=O)NC(C)C)nc(C)n12 | / | / | -1.1% | / | / | -6.0%
Cc1cc(Cl)ccc1OC(C)C(=O)N1CCCN(C(=O)C(C)Oc2ccc(Cl)cc2C)CC1 (stereo not given) | -8.4% | -7.9% | -0.2% | -5.5% | ? | -63.2%
O=C(CSc1nnc(COc2ccc(Cl)cc2Cl)o1)Nc1ccccn1 | 1.2% | 1.4% | ? | -3.5% | ? | /
Cc1cccc(Nc2cc(Cl)nc(SCC(=O)O)n2)c1C | / | / | / | / | / | 5.0%[9.22 µM]
COc1ccc(NC(=S)NC(=O)C2CCC2)cc1 | ? | ? | 16.9µM* | 4.47µM* | ? | /
Cc1c(CCC(=O)O)c(=O)oc2cc3occ(-c4ccc(Cl)cc4)c3cc12 | 2.8% | -4.0% | 16.9µM* | -3.9% | -10.3% | /
O=C(Oc1ccc(C(=S)N2CCCCC2)cc1)c1ccccc1 | 3.3% | -5.5% | ? | -12.5% | 4.0% | /
Cc1cc(C(=O)N/N=C/c2ccccc2)c(C)o1 | ? | ? | 10.7µM* | 3.16µM* | ? | /
CC(C)Cc1nn2c(=O)cc(COC(=O)c3cccc(NS(C)(=O)=O)c3)nc2s1 | / | / | -3.4% | / | / | /
COc1cc(/C=C/C(=O)OCC(=O)Nc2ccc3c(c2)OCCO3)ccc1O | -0.2% | -1.4% | ? | -3.6% | ? | 26.0%
COc1cccc(NC(=O)c2ccc(NC(=O)C(C)(C)C)cc2)c1 | 14.2% | ? | 9.53µM* | ? | ? | 12.6µM*
COc1ccc(Cc2nc(-c3cccs3)no2)cc1OC | -1.8% | 1.3% | ? | -6.2% | -5.6% | -23.9%
